According to paper PMC4336329 (PLoS ONE, 2015):
Out of some 310,000 compounds screened, about 14,000 (4.5%) showed an effect of 50% or more. Effects have a minus sign here. The full list was thinned out, with strong results kept by preference.

Each compound was assayed against human ether-à-go-go-related gene (hERG) potassium channel (human, UniProt Q12809) (assay: primary screen, population patch clamp on CHO cells stably expressing hERG; higher = less effect of the substance).
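Further: peak tail current of the secondary pulse compared with the same well before compound.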

Sequence of human ether-à-go-go-related gene (hERG) potassium channel (Q12809 whole entry, looked up): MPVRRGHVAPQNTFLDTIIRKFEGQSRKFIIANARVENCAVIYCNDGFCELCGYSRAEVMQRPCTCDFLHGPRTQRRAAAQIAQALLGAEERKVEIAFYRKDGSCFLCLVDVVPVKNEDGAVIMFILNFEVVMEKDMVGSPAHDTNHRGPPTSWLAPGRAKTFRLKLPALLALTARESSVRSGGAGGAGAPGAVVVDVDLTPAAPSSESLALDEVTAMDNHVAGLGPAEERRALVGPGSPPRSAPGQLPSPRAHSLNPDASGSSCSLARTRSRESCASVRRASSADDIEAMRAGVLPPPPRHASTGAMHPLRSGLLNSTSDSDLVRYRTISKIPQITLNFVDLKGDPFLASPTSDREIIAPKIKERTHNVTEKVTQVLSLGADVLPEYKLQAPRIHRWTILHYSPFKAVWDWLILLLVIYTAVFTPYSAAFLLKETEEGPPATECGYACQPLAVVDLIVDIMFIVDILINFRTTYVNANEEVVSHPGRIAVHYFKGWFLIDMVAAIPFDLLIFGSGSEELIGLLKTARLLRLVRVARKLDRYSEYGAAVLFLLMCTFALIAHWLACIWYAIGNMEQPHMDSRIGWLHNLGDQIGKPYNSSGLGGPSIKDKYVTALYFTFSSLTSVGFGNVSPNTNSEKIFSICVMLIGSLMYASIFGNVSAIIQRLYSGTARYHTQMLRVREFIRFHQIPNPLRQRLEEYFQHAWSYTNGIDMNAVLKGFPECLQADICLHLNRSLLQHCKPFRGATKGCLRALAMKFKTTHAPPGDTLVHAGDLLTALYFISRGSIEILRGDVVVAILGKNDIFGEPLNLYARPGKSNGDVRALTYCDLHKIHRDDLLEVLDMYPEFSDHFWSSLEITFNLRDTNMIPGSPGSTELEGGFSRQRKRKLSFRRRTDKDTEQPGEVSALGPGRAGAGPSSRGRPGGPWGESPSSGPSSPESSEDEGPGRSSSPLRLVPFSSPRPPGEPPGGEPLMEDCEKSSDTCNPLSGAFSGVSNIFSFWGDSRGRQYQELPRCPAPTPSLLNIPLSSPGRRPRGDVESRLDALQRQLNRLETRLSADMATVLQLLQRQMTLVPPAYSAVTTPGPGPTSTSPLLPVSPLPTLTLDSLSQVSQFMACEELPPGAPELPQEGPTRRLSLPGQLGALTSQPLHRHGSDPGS

Structure (SMILES)	hERG current change (%, negative = inhibition) at 10uM [%]
CCN(CC)CCN1C(=O)c2ccccc2NC1c1ccccc1F (stereo not shown)	-46.3
CC(C)(C)N=C1NN=C(c2cc3ccccc3o2)CS1	-9.99
COc1ccc(Cl)cc1C(=O)Nc1ccccc1N1CCN(C(=O)C(C)C)CC1	-74
COc1ccc(CNC(=O)CN2CCC(n3nnc4cc(F)ccc43)CC2)cc1	-68
CN1CCN(S(=O)(=O)c2ccc(NC(=O)COc3ccccc3Cl)cc2)CC1	20.1
CCN1C(=C(C#N)C#N)C=Cc2cc(C)ccc21	15.7
CC1CN(C(=O)C2CC(=O)N(c3ccc(Cl)cc3)C2)CC(C)O1 (stereo not shown)	-13.3
Cc1ccc(C(=O)NC(=S)Nc2ccccc2C)cc1	-0.104
Cc1ccc(NC(=O)CN(C)C2CCCCC2)cc1Br.Cl	-28.8
CCOc1cccc(=O)c2c(C)n(CC3CCCO3)c(C)c12 (stereo not shown)	-2.39
O=C(CN1CCN(c2ncccn2)CC1)NCc1ccc2c(c1)OCO2	20.4
CCOc1nc(Nc2ccc(OC)c(Cl)c2)nc(N2CCN(c3ccc(OC)cc3)CC2)n1	14.9
Nc1scn[n+]1Cc1cccc2cccnc12.[Br-]	-11.1
CCn1cc(C(=O)N2CCn3c(nc4ccccc43)C2)c(=O)c2ccc(C)nc21	-12.4
COc1ccc(NCc2nnc(SCC(=O)Nc3nc(-c4ccccc4)cs3)n2-c2ccccc2)cc1	13
c1cc(OCCCN2CCCCC2)ccc1CN1CCCCC1	14.1
CCn1ncc(CN2CCC(Oc3cc(C(=O)NC4CC4)ccc3OC)CC2)c1C	-21.5
CCc1cc2c(NCCN3CCCCC3)ncnc2s1.Cl	-71.9
Cc1ccccc1Nc1nc(N)nc(-c2oc3ccccc3c2C)n1	4.69
CC(C)(O)[C@H]1Cc2cc3ccc(=O)oc3cc2O1	21.2
CCOc1c(Cl)cc(CNc2ccc(S(N)(=O)=O)cc2)cc1OC	-3.11
CCOCCn1c(CN2CCN(C)CC2)nc2c1c(=O)n(C)c(=O)n2C	3.97

Structure (SMILES)	hERG current change (%, negative = inhibition) at 10uM [%]
Cc1ccc(C(=O)N/C(=C\c2cn(C)c3ccccc23)C(=O)NCCCn2ccnc2)cc1	-7.74
CCN1CCN(S(=O)(=O)c2ccc(Cl)c(C(=O)N(C)CCOc3ccc(Cl)cc3)c2)CC1	-52.8
CC(C)NCC(=O)Nc1c2c(nc3ccccc13)CCC2.O=C(O)C(=O)O	6.26
O=C(Cc1ccc(Br)cc1)N1CCN(c2ccc(F)cc2)CC1	-49.9
O=C(Nc1ccc(Oc2ccccc2)nc1)C1CCCCN1Cc1ccc(O)cc1 (stereo not shown)	-25.2
CCN1CCN(CCOc2ccccc2OCc2ccccc2)CC1.O=C(O)C(=O)O	-73.2
COc1ccccc1CNn1c(-c2cccc(C)c2)nc2ccccc2c1=O	-11
O=C1OC(=O)c2c(Br)c(Br)c(Br)c(Br)c21	20.7
CC(C)/C=C/CN1CCN(CCCc2ccccc2)C(CCO)C1 (stereo not shown)	-73.4
CCOC(=O)Nc1cccc2ccccc12	1.14
O=C1CCN(Cc2ccc(Br)cc2)CCN1[C@H](CO)c1ccccc1	-3.45
O=C1Nc2ccccc2N(O)N1c1cc(-c2ccc(Cl)cc2)[nH]n1	22.9
COc1ccc(NC(=O)CCCN(C)S(=O)(=O)c2ccc(C)cc2)cc1	-26.8
O=C(Nc1ccc(F)cc1)c1ccc(Br)c(S(=O)(=O)N2CCOCC2)c1	-58.8
CC(C)Cn1c(N)c(C(=O)CSc2nc3ccccc3c(=O)n2CCCN2CCOCC2)c(=O)n(C)c1=O	-22.2
O=C(NCC(c1cccnc1)N1CCN(c2ccc(F)cc2)CC1)Oc1ccccc1 (stereo not shown)	-26.4
COc1ccc(NC(=S)N2CCN(CCN=CC3=C(O)CC(c4ccccc4)CC3=O)CC2)cc1 (stereo not shown)	-45.7
CCOC(=O)C1=C(COC(=O)c2ccc(C)s2)NC(=O)NC1C (stereo not shown)	-5.32
CCOC(=O)n1n[n+]([O-])c2ccccc21	35.5
O=C1N(Cc2cccc(Cl)c2)C[C@@H]2C[C@@H](c3cccc4cccnc34)N3CCC[C@@]123	-78
O=C(Nc1cccc(Cl)c1)N(CCN1CCOCC1)Cc1ccccc1F	-49.6
Cc1ccccc1CSc1nccn1-c1ccccc1	-8.94

Structure (SMILES)	hERG current change (%, negative = inhibition) at 10uM [%]
CCOC(=O)CN1C(=O)S/C(=C/c2ccc(N3CCCCC3)o2)C1=O	13.1
Cl.OC(COc1ccc2c(c1)OCO2)CN1CCN(c2ccccc2)CC1 (stereo not shown)	-2.44
CC1CCN(CCCNC(=O)c2ccc3c(Cl)c4c(nc3c2)CCCC4)CC1	-40.9
COc1ccccc1C(=O)NCCNc1nc2cc(C)cc(C)c2cc1C#N	13.3
O=[N+]([O-])c1ccc(C[n+]2cccc3c4ccccc4ccc32)cc1.[Br-]	-40.5
Cc1cc(C)cc(-c2nnc(SCc3ccc(C(=O)O)cc3)o2)c1	-74
COC(=O)c1ccc2c(=O)n(CCN3CCOCC3)c(SCC(=O)Nc3cccc(OC)c3)nc2c1	-37.9
Cc1cccc(C2Nc3ccccc3C(=O)N2c2ccccc2)n1 (stereo not shown)	4.41
CCC1CCCCN1C(=O)CSc1nnc(CNC(=O)c2c(F)cccc2Cl)o1 (stereo not shown)	10.7
Cc1ccc(NC(=O)CNCc2ccccn2)cc1S(=O)(=O)N(C)C	20.9
COc1ccccc1Cc1noc(COc2cccc(C)c2C)n1	3.03
O=C(NCC1CCCN1S(=O)(=O)c1cccs1)c1ccccc1 (stereo not shown)	16.5
COc1ccc(CCN(C)C2CCCN(S(=O)(=O)c3ccccc3F)C2)cc1OC (stereo not shown)	-64.3
C=CCN(c1ccccc1)S(=O)(=O)c1cccc(C(=O)NCC(c2ccc(F)cc2)N2CCOCC2)c1 (stereo not shown)	-29.6
Cc1ccc(C(c2sc3nc(C)nn3c2O)N2CCN(C(=O)c3ccco3)CC2)cc1 (stereo not shown)	-31.4
CCOC(=O)c1c(NC(=O)C2COc3ccccc3O2)sc2c1CC(C)(C)NC2(C)C (stereo not shown)	-12.1
c1ccc(C(c2nnnn2Cc2cccs2)N2CCN(C3CCCC3)CC2)cc1 (stereo not shown)	-46.3
COc1ccc(OC)c(NC(=O)C2CC(=O)N(c3ccccc3)C2)c1 (stereo not shown)	5.86
Cc1ccc(-c2cnco2)cc1	11.9
O=[N+]([O-])c1ccccc1S(=O)(=O)NCc1ccc(F)cc1	7.19
COc1ccc(CN2CCN(Cc3ccc(Br)cc3)CC2)c(OC)c1OC.O=C(O)C(=O)O	-69.7
CN1CCN(C(=O)OC2c3nccnc3C(=O)N2c2ccc(Cl)cn2)CC1 (stereo not shown)	13.9

Structure (SMILES)	hERG current change (%, negative = inhibition) at 10uM [%]
CC(C)CNC(=O)COC(=O)c1c2c(nc3ccccc13)CCC2	4.12
O=[N+]([O-])c1ccccc1S(=O)(=O)NCCSc1ccccc1	4.87
CCCS(=O)(=O)c1nc(S(=O)(=O)c2ccc(C)cc2)c(N2CCc3ccccc3C2)s1	5.34
O=C(C1CCCN(Cc2cc(Br)ccc2O)C1)N1CCCCC1.O=C(O)C(=O)O (stereo not shown)	-31.6
CCc1nnc(NS(=O)(=O)c2ccc(NC(=O)c3ccccc3OC)cc2)s1	18.5
CCOCc1nnc(NC(=O)C2CC(=O)N(C3CCCC3)C2)s1 (stereo not shown)	4.92
O=C(O)c1ccc(Cl)c(S(=O)(=O)N(Cc2ccccc2)c2ccc(F)cc2)c1	13.9
CCN(CC)CCn1c2c(c(SCC(=O)Nc3ccc(C(C)C)cc3)nc1=O)CCCC2	-68.3
CCOC(=O)Nc1nc(-c2ccc(Cl)cc2Cl)cs1	11.7
CN(C)c1ccc(/C=N/NC(=O)c2ccccc2)cc1	10.9
Cc1ccc(NC(=O)N2CCCc3ccccc32)cc1C	-29.2
COc1ccc(C2Nc3ccccc3C(=O)N2c2ccccc2)cc1CN1CCOCC1 (stereo not shown)	-26.7
Cc1nnc(N/N=C/C2CC=CCC2)[nH]c1=O (stereo not shown)	7.06
Cc1cc(C)n(CC(=O)N2CCCC(N3CCN(c4ccccc4C)CC3)C2)n1 (stereo not shown)	-14
COc1ccc2nc(C)cc(N3CCN(S(=O)(=O)c4ccccc4F)CC3)c2c1	-75.9
C/C(=N\NC(=O)CNC(=O)c1cccs1)c1ccc(Cl)c(Cl)c1	-2.25
CCOC(=O)C1CCCN(CCC(=O)Nc2cccc(C)c2)C1.Cl (stereo not shown)	-24.5
Cl.O=C(c1ccc(Cn2ccc([N+](=O)[O-])n2)cc1)N1CCN(Cc2ccccc2)CC1	-56.1
CCC(C)N=Cc1c(Nc2ccccc2)nc2c(C)cccn2c1=O (stereo not shown)	17.6
OCC[C@@H]1C[C@H](O)[C@@H](O)[C@@]2(Cc3ccccc3CCO2)O1	10.6
CC1=C(C(=O)Nc2ccccc2C(=O)NCCCOC(C)C)SCCO1	14
Cc1ccc(C2=CC(=O)C[C@H](c3ccc(Cl)cc3)C2)cc1	8.09
